PubChem BioAssay AID777 (Sanford-Burnham Center for Chemical Genomics, 2007)
The campaign covered roughly 96,000 compounds. About 19,000 (20%) were called active.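 How the source made its calls: active means blocking of liver enzyme CYP2C9 beyond about 50% at 5 µM (limit read from the data); inactive means the rest.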 The list is a sample of the results.

molecular target: Cytochrome P450 2C9 (Homo sapiens) (UniProt P11712); experiment: blockers of cytochrome P450 2C9 activity – biochemical, luminescence, ADME assay, primary screen (AID 777); conditions: CYP2C9 Supersomes, luciferin-H conversion, at 5 µM, stronger effect = higher value
Sequence (P11712 whole entry, looked up): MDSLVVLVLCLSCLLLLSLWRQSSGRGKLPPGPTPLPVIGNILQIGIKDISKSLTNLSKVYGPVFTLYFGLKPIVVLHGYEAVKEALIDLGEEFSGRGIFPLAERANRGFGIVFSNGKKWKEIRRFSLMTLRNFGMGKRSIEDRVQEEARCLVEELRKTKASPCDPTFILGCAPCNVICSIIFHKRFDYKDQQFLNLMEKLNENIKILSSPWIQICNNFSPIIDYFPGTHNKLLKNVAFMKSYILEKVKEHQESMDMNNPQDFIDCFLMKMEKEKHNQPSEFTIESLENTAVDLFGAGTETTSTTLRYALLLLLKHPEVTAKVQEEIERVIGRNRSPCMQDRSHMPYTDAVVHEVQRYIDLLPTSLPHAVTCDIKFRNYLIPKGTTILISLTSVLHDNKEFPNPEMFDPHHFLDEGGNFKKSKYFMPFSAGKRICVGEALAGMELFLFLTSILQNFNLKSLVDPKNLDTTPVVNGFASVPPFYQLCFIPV

SMILES | inhibition
COc1ccc2c(c1OC)C(=O)OC2c1c(O)nc(SC)n(-c2ccccc2)c1=O (stereo unspecified) | -12.4% (inactive)
COC(=O)c1c(C)c(C)nc(N)c1C#N | -10.8% (inactive)
Cc1ccc(-n2nc3c(c2NC(=O)CCC2CCCCC2)CS(=O)C3)cc1 (stereo unspecified) | 12% (inactive)
CCOC(=O)c1sc2nc(CSCC(=O)OCc3ccc(C(=O)OC)o3)[nH]c(=O)c2c1C | 54.4% (active)
CSc1nc(C)nc2c1c(=O)n(C)c(=O)n2C | -6.6% (inactive)
CC1(C)CN=C(N2CCN(c3ncnc4sc5c(c34)CCCC5)CC2)S1 | 39.4% (inactive)
Cc1ccc(C)c(N2C(=O)CS/C2=N\NC(=O)c2ccccc2Cl)c1 | 77.7% (active)
Cn1c(=O)n(C)c2cc(C(=O)Nc3ccc4c(c3)OCO4)ccc21 | -11.4% (inactive)
Cc1ccc(S(=O)(=O)N(CC(=O)NCCSC2CCCCC2)c2ccccc2F)cc1 | -9.7% (inactive)
Cc1cc2cc3c(cc2nc1SCC(=O)Nc1c(C)cccc1C)CCC3 | 61.6% (active)
CCS(=O)(=O)NCCc1ccc(OC)c(OC)c1 | 0.1% (inactive)
O=C(O)c1cc2ccccc2c(=O)s1 | -1.7% (inactive)
Cn1c(=O)c2c(ncn2CC(=O)N2CCN(c3ccccc3)CC2)n(C)c1=O | 6.8% (inactive)
O=C(Cc1nn[nH]n1)NCCC1=CCCCC1 | -1.8% (inactive)
O=C(C1CCN(S(=O)(=O)Cc2ccccc2)CC1)N1CCCc2ccccc21 | 51.8% (active)
CN(C)CC(O)COc1ccc(C(C)(C)c2ccc(OCC(O)CN(C)C)cc2)cc1 (stereo unspecified) | -6.4% (inactive)
CCc1ccc(-c2cc(C(=O)NCc3ccco3)c3ccccc3n2)s1 | 39.4% (inactive)
Cc1ccc(N2CCN(S(=O)(=O)N(C)C)CC2)cc1Cl | 11% (inactive)
COc1ccc(N2C(=O)C3CCCN3C2c2cccs2)cc1 (stereo unspecified) | 31.3% (inactive)
CCN(CC)CCN1C(=O)C(=O)/C(=C(/O)c2ccc(OC)c(OC)c2)C1c1ccccn1 (stereo unspecified) | -10.7% (inactive)
C/C(=N\c1nc2ccccc2n1C)c1cc(Cl)ccc1O | -7.5% (inactive)
CCn1ncc(C2=NOC(C(=O)Nc3ccccc3C(=O)OC)C2)c1C (stereo unspecified) | -34.3% (inactive)
CCN(CC)C(=O)CSc1nnc(-c2ccc(S(=O)(=O)NCc3ccccc3Cl)cc2)o1 | 25.8% (inactive)
C=CCNC(=O)CCCOc1cccc(C)c1 | -3.3% (inactive)
Cc1cc(N2CCCC2=O)cc(C)c1S(N)(=O)=O | -21.5% (inactive)
CCCCSc1nc2c(c(=O)n1CC)SC(C)C2 (stereo unspecified) | 51.2% (active)

SMILES | inhibition
Cc1ccc2[nH]c(=O)c(COC(=O)c3ccccn3)cc2c1 | 8.6% (inactive)
O=C(Cn1nnc(-c2ccccc2)n1)NCc1ccc2c(c1)OCO2 | 50.4% (active)
COC(=O)CN(C(=S)Nc1ccc(Cl)cc1)C1CC(=O)N(c2ccc(OC)cc2)C1=O (stereo unspecified) | 43.6% (inactive)
CCCSC(=S)NC1CCS(=O)(=O)C1 (stereo unspecified) | 19.1% (inactive)
COc1ccc(OC(C)C(=O)Nc2cccnc2)cc1 (stereo unspecified) | 3.3% (inactive)
Cc1cc(C)nc(NC(=O)C(C)N2C(=O)c3ccccc3C2=O)n1 (stereo unspecified) | -15.6% (inactive)
COC(=O)c1sccc1NC(=O)c1cc(OC)c(OC)c(OC)c1 | 7.6% (inactive)
CSc1ncccc1C(=O)OCC(=O)N1CCOCC1 | -8% (inactive)
Cc1c(C(=O)OC(C)C)sc(NC(=O)c2cccnc2)c1C#N | 95.4% (active)
FC(F)(F)c1cc(-c2cccs2)nc(NCc2ccco2)n1 | 60.7% (active)
COc1ccc(-c2cc(C(=O)n3cnc4ccccc43)c3ccccc3n2)cc1 | 92.5% (active)
Cn1nc(C(F)(F)F)c2cc(NC(=O)OCC(C)(C)C)sc21 | -4.4% (inactive)
Cn1cccc1C1(C(F)(F)F)NCCNC1=O (stereo unspecified) | 72% (active)
Cc1ccc(-c2c3c(=O)n(C)c(=O)n(C)c3cn2-n2cnnc2)cc1 | -7.5% (inactive)
Nc1cc(OC(=O)c2ccccc2Br)nn1S(=O)(=O)c1ccccc1 | 61.5% (active)
O=C1[C@@H]2C(Cc3ccc(O)cc3)NC3(C(=O)Nc4ccc(F)cc43)[C@@H]2C(=O)N1c1ccc(F)cc1 (stereo partly specified) | 50.6% (active)
CCOc1cc(C)c(Cl)cc1S(=O)(=O)n1nnc2ccccc21 | 39.1% (inactive)
Cc1ccc(C(=O)COc2cccc(NC(=O)c3ccco3)c2)cc1 | 32.1% (inactive)
CN(CCO)Cc1csc2ccc(Br)cc12 | -22.8% (inactive)
CC1(C)CC(=O)c2cc(OCC(=O)NCC3CCCO3)ccc2O1 (stereo unspecified) | 18.5% (inactive)
c1ccc(C2CCC(N3CCC(N4CCCCC4)CC3)CC2)cc1 (stereo unspecified) | 11% (inactive)
S=C1NC(c2ccccc2)=NCN1c1ccc(Br)cc1 | 19.4% (inactive)
CC(C)C(=O)Nc1cccc(C(=O)Nc2ccc3c(c2)OCO3)c1 | 57.2% (active)
Cc1cccc(CSc2nnc(NC(=O)CSc3nnc(C)s3)s2)c1 | -12% (inactive)
Cn1c(=N)n(CC(O)c2ccccc2)c2ccccc21 (stereo unspecified) | -27.2% (inactive)
CCS(=O)(=O)N1CCC(C(=O)N2CCN(c3ccccc3)CC2)CC1 | 9.9% (inactive)

SMILES | inhibition
O=C1c2ccccc2C(=O)N1c1ccccc1S(=O)C(F)(F)F (stereo unspecified) | -4% (inactive)
Cc1ccc2nc(NC(=O)C3CCN(S(=O)(=O)c4ccc5c(c4)oc(=O)n5C)CC3)sc2c1 | -47.7% (inactive)
CC(C)Oc1ccc(CCc2n[nH]c(=S)n2Cc2ccccc2)cc1 | 16.2% (inactive)
COc1ccc(Br)cc1S(=O)(=O)N1CCN=C1C | -27.3% (inactive)
NC(=O)C1(N2CCCCC2)CCN(C(=S)Nc2ccc(Cl)cc2)CC1 | 20.5% (inactive)
Cc1ccc(-c2c3c(=O)n(C)c(=O)n(C)c3cn2-c2ccccc2O)cc1 | 43.7% (inactive)
O=C1c2oc3ccc(Br)cc3c(=O)c2C(c2cccc(F)c2)N1CCO (stereo unspecified) | 23.9% (inactive)
COc1ccc(CCn2c(=N)c(C(=O)NCc3ccco3)cc3c(=O)n4cccc(C)c4nc32)cc1 | 14.3% (inactive)
CC1(C)CC(=O)c2sc(N)nc2C1 | 12.9% (inactive)
Cc1c(CN2CCC(C)CC2)c(=O)n(-c2ccccc2)n1C | -8% (inactive)
COc1c(O)cccc1-c1nnn(CCC(=O)OCC(=O)c2ccccc2)n1 | 29% (inactive)
O=C(COc1cccc(-n2cnnn2)c1)NCCC1=CCCCC1 | 79.4% (active)
COc1ccc(OC)c(CN2C(=O)CCC2(C)C(=O)NC2CCCCCC2)c1 (stereo unspecified) | 30% (inactive)
Cc1ccc(N(C(=O)CC2NC(=O)NC2=O)C2(C(=O)NC3CCCC3)CCCCC2)cc1 (stereo unspecified) | 46.4% (inactive)
CC(=O)c1c(C)[nH]c(C(=O)NCCCN2CCCC2)c1C | -3.6% (inactive)
CN1OC(COC(=O)c2ccc(Cl)cc2)CC1c1ccccc1 (stereo unspecified) | 37.4% (inactive)
O=c1[nH]c2c(c(=O)n1Cc1ccccc1)CCC2 | -27.1% (inactive)
CCC(CC)C(=O)N1CC(=O)Nc2ccc(Br)cc2C1c1ccccc1 (stereo unspecified) | 49.6% (inactive)
Cc1cc(OCCOc2cccc3cccnc23)c(C)cc1Cl | -170% (inactive)
CC(C)(C)NC(=O)Cn1nnc(-c2ccccc2Cl)n1 | -42.7% (inactive)
O=C(COc1ccc(Cl)cc1)N1CCN(S(=O)(=O)c2ccc(Cl)cc2)CC1 | 0.1% (inactive)
CCC1CCCCN1C(=O)Nc1cccc(NC(=O)N2CCCCC2CC)c1 (stereo unspecified) | -13.6% (inactive)
COCCNC(=O)CN(C(=O)CCC(=O)Nc1cc(C)on1)c1ccc(C)cc1C | -2.4% (inactive)
Cc1nc2c(c(=O)n1Cc1ccco1)c1nc3ccccc3nc1n2Cc1ccccc1 | 61.7% (active)
Cc1nn(Cc2ccccc2Cl)c(C)c1NC(=O)Cn1nc([N+](=O)[O-])c(Cl)c1C | 11% (inactive)
CC(C)OCCCNC(=O)C1CC(=O)N(C2CCCCCCC2)C1 (stereo unspecified) | -4.2% (inactive)

SMILES | inhibition
CCOC(=O)c1cn(CC(=O)Nc2ccc(C(C)C)cc2)nn1 | 17.6% (inactive)
COc1ccc(Cn2nnc3c(=O)[nH]c(C4CCN(C(=O)c5ccccc5Cl)CC4)nc32)cc1 | 79.7% (active)
Cc1ccc(-c2ccnc3nc(Sc4ncc(C(F)(F)F)cc4Cl)nn23)cc1 | 9.8% (inactive)
COc1cc(C2C(C(=O)c3sc(C)nc3C)=C(O)C(=O)N2CCN(C)C)cc(OC)c1OC (stereo unspecified) | 79% (active)
O=C(NCCc1ccccc1)c1ccc(OCCOc2ccccc2)cc1 | -10.5% (inactive)
CC1(C)CC(=O)C=C(NCCCNC2CCCCC2)C1 | 1% (inactive)
Cc1nc(CNS(=O)(=O)c2cccnc2)cs1 | 8.8% (inactive)
CC(C)c1nc(-c2ccccn2)no1 | 3.9% (inactive)
O=C(Cc1cccs1)N1CCCC(c2nc(-c3ccc(S(=O)(=O)N4CCCC4)cc3)no2)C1 (stereo unspecified) | 47.8% (inactive)
Cc1cc(C)n(C(=O)c2ccc(C)c(S(=O)(=O)N3CCOCC3)c2)n1 | 66.3% (active)
Cc1ccc(Cn2ccc(NC(=O)c3cc(C(C)C)on3)n2)cc1 | 97.5% (active)
Nc1nonc1C(=O)NCCc1ccccc1 | -8.7% (inactive)
COc1nc(N=C(N)N)nc2c(C)cccc12 | -9.5% (inactive)
Cn1nnnc1SCc1cc(=O)[nH]c2ccccc12 | 14.5% (inactive)
CCc1c(O)nc(SCC(=O)N2CCCCC2)n(-c2ccccc2C)c1=O | 4.6% (inactive)
CN1CCN(CCCNC(=O)c2cc3c(=O)oc4ccccc4c3s2)CC1 | -15.9% (inactive)
CCN(CC)C(=O)CSc1nnc(-c2cccc(OC)c2)o1 | -55.9% (inactive)
COC(=O)c1ccc(NCC(=O)c2ccccc2)cc1 | 48.7% (inactive)
Fc1ccccc1C(c1nnnn1Cc1ccc2c(c1)OCO2)N1CCN(Cc2ccccc2)CC1 (stereo unspecified) | 45.6% (inactive)
CCOC(=O)c1ccn(-c2nc(-c3ccco3)cc(C(F)(F)F)n2)n1 | 62% (active)
O=C(Cn1c(-c2cncs2)nc2ccccc21)NC1CCCC1 | 2.4% (inactive)
COc1ccc(N2CCN(C(=O)CCc3nc(-c4ccc(C)cc4)no3)CC2)cc1 | 51.2% (active)
COc1ccccc1CNC(=O)C1CCN(S(C)(=O)=O)CC1 | -17.1% (inactive)
